Experimental findings from PubChem BioAssay (Tox21) are described below.

Results filed as inconclusive are left out. Where a call stands in place of a potency, no number is given. Values without a mark were called inactive. Active and inactive are the calls of the source. Calls come from the whole dose curve.

This test can be described thus: qHTS assay for small molecule agonists of the antioxidant response element (ARE) signaling pathway - cell viability counter screen (AID 743203). Note: nearly all actives have a fitted effect of over 55% in size. Particulars: ARE-bla HepG2 viability, CellTiter-Glo luminescence, 16 h; series mostly up to 73.3 µM; viability change, negative = cytotoxic: at the top concentration. The procedure, abridged: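 ATP content via CellTiter-Glo luminescence served as the viability measure. Cells: ARE-bla HepG2, 2,000 per well. Exposure: 16 hrs, 37C/5% CO2.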
On the technique in general: In qHTS, concentration-response curves come from the screen itself.
Turning to `O=S1(=O)CCCO1`, the Potency entry was “inactive”.

Take `CCOC(=O)C(C)Oc1ccc(Oc2cnc3cc(Cl)ccc3n2)cc1` (stereo not given): the Potency result is “inactive”.

As for `C=C[Si](OCCOC)(OCCOC)OCCOC`, the Potency entry is “inactive”.

For `CN(C)/N=N/c1nc[nH]c1C(N)=O`, the Potency entry is “inactive”.

Consider `CCC/C=C/C=O`, for which the Potency entry is “inactive”.

As for `CCCCCCCCCCCCO`, the Potency entry is “inactive”.

Take `CC(C)[N+](C)(CCOC(=O)C1c2ccccc2Oc2ccccc21)C(C)C`: the Potency result was “inactive”.

As for `COC(=O)c1ccc(C)cc1`, the Potency entry is “inactive”.

As for `CCCCCCCCCCCCCO`, the Potency entry is “inactive”.

As to `CC(C)=CCO`, the Potency entry is “inactive”.

For the compound `CC(=O)Oc1c(C)c(C)c2c(c1C)CC[C@@](C)(CCC[C@H](C)CCC[C@H](C)CCCC(C)C)O2`, the Potency entry was “inactive”.

In the case of `Cc1ccc(C(C)(C)C)cc1`, the Potency entry is “inactive”.

For the compound `CCO[Si](CCCNC(N)=O)(OCC)OCC`, the Potency result was “inactive”.

For `OC[C@H]1O[C@@H]2O[C@H]3[C@H](O)[C@@H](O)[C@@H](O[C@H]4[C@H](O)[C@@H](O)[C@@H](O[C@H]5[C@H](O)[C@@H](O)[C@@H](O[C@H]6[C@H](O)[C@@H](O)[C@@H](O[C@H]7[C@H](O)[C@@H](O)[C@@H](O[C@H]1[C@H](O)[C@H]2O)O[C@@H]7CO)O[C@@H]6CO)O[C@@H]5CO)O[C@@H]4CO)O[C@@H]3CO`, the Potency result was “inactive”.

Consider `CC1(C)O[C@@H]2C[C@H]3[C@@H]4C[C@H](F)C5=CC(=O)C=C[C@]5(C)[C@@]4(F)[C@@H](O)C[C@]3(C)[C@]2(C(=O)CO)O1`, for which the Potency entry was “inactive”.

In the case of `CN(C)C`, the “viability change, negative = cytotoxic” value was 5.85% [at 94.8 µM].

Consider `CCC(Cc1c(I)cc(I)c(N)c1I)C(=O)O` (stereo not given), for which the Potency entry was “inactive”.

Take `[Na+]`: the Potency entry was “inactive”.

With `C1COCCN1`, the Potency entry was “inactive”.

For `Nc1cc(Cl)c(N)c(Cl)c1`, the Potency result was “inactive”.
